From PubChem BioAssay (NCATS)
Inconclusive results are not listed. Entries that show only a call come without a potency. Values without a mark were called inactive. Calls of active or inactive are those of the source. The call rests on the fitted dose curve; in most records, active means well fitted curve in the direction sought with a large enough effect; inconclusive means small, poorly fitted or top-dose-only effect, or another doubt; inactive means no such curve, though single readings can be large; an effect the other way counts as inactive or inconclusive.

What was measured:
[1] = tested on: Zika virus NS2B-NS3 protease; assay: Primary screen GU AMC qHTS for Zika virus inhibitors (AID 1347154); further: nearly all actives have a fitted effect of over 70% in size; further: potency means the concentration at half of the fitted maximal effect
How it was run: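 Unlinked Zika NS2B hydrophilic domain/NS3 protease domain noncovalent complex (25 nM final) in 10 mM Tris-HCl pH 8.0, 0.01% Tween 20, with AMC peptide substrate. Fluorescence (ex 340, em 450 nm) change over 15 min, room temperature; percent inhibition fitted to 4-parameter Hill equation.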

[2] = tested on: Zika virus NS2B-NS3 protease (unlinked complex); assay: Primary screen GU Rhodamine qHTS for Zika virus inhibitors: Unlinked NS2B-NS3 protease assay (AID 1347159); further: nearly all actives have a fitted effect of over 60% in size; further: potency means the concentration at half of the fitted maximal effect
How it was run: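 Compounds, tested up to 114 microM, were incubated for 15 minutes with 25 nM unlinked NS2B-NS3 protease at pH 8.0. Cleavage of 1.5 microM Rhodamine110 substrate was then followed by fluorescence for 15 minutes.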

[3] = tested on: Zika virus NS2B-NS3 protease (linked construct); assay: Primary screen NINDS Rhodamine qHTS for Zika virus inhibitors (AID 1347160); further: nearly all actives have a fitted effect of over 55% in size
How it was run: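 Percent inhibition, normalized to uninhibited and enzyme-free controls, is fitted to a 4-parameter Hill equation. Fluorescence change comes from a 15-min cleavage of 1.5 microM bis-peptide Rhodamine110 substrate by 25 nM linked NS2B-NS3 at room temperature.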

[4] = Confirmatory screen GU Rhodamine qHTS for Zika virus inhibitors qHTS (AID 1347157); further: potency means the concentration at half of the fitted maximal effect; nearly all actives have a fitted effect of over 70% in size
How it was run: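 Percent inhibition derives from the 15-min fluorescence change (ex 480, em 540 nm), normalized to no-enzyme and no-inhibitor wells. Reactions contained 25 nM NS2B-NS3 complex and 1.5 microM substrate in 10 mM Tris-HCl pH 8.0.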

## CN1[C@H]2CC[C@H]1CC(OC(=O)c1c[nH]c3ccccc13)C2 (stereo partly drawn)
[1]
  Potency: inactive

## CCc1cccc(CC)c1NC(=O)N1Cc2[nH]nc(NC(=O)c3ccc(N4CCN(C)CC4)cc3)c2C1
[1]
  Potency: inactive
[2]
  Potency: inactive
[3]
  Potency: inactive

## CCCCC(F)(F)[C@@]1(O)CC[C@H]2[C@H](CC(=O)[C@@H]2CCCCCCC(=O)O)O1
[1]
  Potency: inactive
[2]
  Potency: inactive
[3]
  Potency: inactive

## CC1=C(C(=O)Nc2cc3cn[nH]c3cc2F)C(c2ccc(C(F)(F)F)cc2)CC(=O)N1 (stereo not drawn)
[1]
  Potency: inactive
[2]
  Potency: inactive
[3]
  Potency: inactive

## CNC(=O)c1c(-c2ccc(F)cc2)oc2cc(N(CCO)S(C)(=O)=O)c(C3CC3)cc12
[1]
  Potency: 27.1 µM (active)
[2]
  Potency: inactive
[3]
  Potency: inactive

## CN1CCC(COc2cnc(-c3cccc(Cn4nc(-c5cccc(C#N)c5)ccc4=O)c3)nc2)CC1
[1]
  Potency: inactive
[2]
  Potency: inactive
[3]
  Potency: inactive

## Fc1ccc(CNc2ncnc3ccc(F)cc23)cc1
[1]
  Potency: inactive
[2]
  Potency: inactive
[3]
  Potency: inactive

## N#Cc1c(N(CC(=O)O)CC(=O)O)sc(C(=O)O)c1CC(=O)O
[1]
  Potency: inactive

## C[C@@H](NC(=O)c1ncnc(N)c1Cl)c1ncc(C(=O)Nc2cc(C(F)(F)F)c(Cl)cn2)s1
[1]
  Potency: inactive
[2]
  Potency: inactive
[3]
  Potency: inactive

## CC1CCN(c2cc(N3CCN(C)CC3)ccc2NC(=O)c2cc(C#N)c[nH]2)CC1
[1]
  Potency: inactive
[2]
  Potency: inactive
[3]
  Potency: inactive

## Cc1cnc(CNC(=O)c2c(=O)c3ccc(N4CCCN(C)CC4)nc3n3c2sc2ccccc23)cn1
[1]
  Potency: inactive
[2]
  activity change, negative = inhibition: 5.25% [at 19.1 µM]
[3]
  activity change, negative = inhibition: 6.93% [at 10.7 µM]

## O=C(Nc1ccc(OC(F)(F)F)cc1)c1sccc1NCc1ccnc2ccccc12
[1]
  Potency: inactive
[2]
  Potency: inactive
[3]
  Potency: inactive

## NC(=O)c1ccc(N(C(N)=O)c2c(F)cccc2F)nc1-c1ccc(F)cc1F
[1]
  Potency: inactive
[2]
  Potency: inactive
[3]
  Potency: inactive

## CC(C)(OCc1nn(Cc2ccccc2)c2ccccc12)C(=O)O
[1]
  Potency: inactive
[2]
  Potency: inactive
[3]
  Potency: inactive

## C[C@@H](N)c1ccc(C(=O)Nc2ccnc3[nH]ccc23)cc1
[1]
  Potency: inactive
[2]
  Potency: inactive
[3]
  Potency: inactive

## Cc1nc2c([nH]1)CCN(C(=O)c1ccc(NC(=O)c3ccccc3-c3ccccc3)cc1)c1ccccc1-2
[1]
  Potency: inactive
[2]
  Potency: inactive
[3]
  Potency: inactive

## Cc1ccc(NC(=O)c2cccc(N(C)C)c2)cc1NC(=O)c1ccc(O)cc1
[1]
  Potency: inactive

## CN1CCc2c(n(Cc3ccc(C(=O)NO)cc3)c3ccccc23)C1
[1]
  Potency: inactive
[2]
  Potency: inactive
[3]
  Potency: inactive

## O=C(Nc1cccc(C(F)(F)F)c1)Nc1cc(S(=O)(=O)NC2CC2)ccc1-c1ccsc1
[1]
  Potency: inactive
[2]
  Potency: 22.4 µM (active)

## CNc1nc(Nc2ccc(C(=O)N3CCOCC3)cc2OC)ncc1Cl
[1]
  Potency: inactive
[2]
  Potency: inactive
[3]
  Potency: inactive

## O=C(O)CCNc1cc(N2CCc3ccccc3CC2)nc(-c2ccccn2)n1
[1]
  Potency: inactive
[2]
  Potency: inactive
[3]
  activity change, negative = inhibition: -4.33% [at 10.7 µM]

## COc1nc(C)cnc1NS(=O)(=O)c1cccnc1-c1ccc(-c2nnco2)cc1
[1]
  Potency: inactive
[2]
  Potency: inactive
[3]
  Potency: inactive

## c1ccc(-c2oc3ncnc(NC[C@@H]4CCCO4)c3c2-c2ccccc2)cc1
[1]
  Potency: 30.4 µM (active)
[2]
  Potency: inactive
[3]
  Potency: inactive

## Cn1c(=O)c(-c2c(Cl)cccc2Cl)cc2cnc(Nc3cccc(C(=O)O)c3)nc21
[1]
  Potency: inactive
[4]
  Potency: 11.1 µM (active)
[2]
  Potency: 7.94 µM (active)
[3]
  Potency: inactive

## CCN1CCC(n2cc(CNc3cc(Cl)c4ncc(C#N)c(Nc5ccc(F)c(Cl)c5)c4c3)nn2)CC1
[1]
  Potency: inactive
[2]
  Potency: inactive
[3]
  Potency: inactive

## COc1nccc(-c2c(-c3ccc(F)cc3)ncn2C2CCC(O)CC2)n1 (stereo not drawn)
[1]
  Potency: inactive
[2]
  Potency: inactive
[3]
  Potency: inactive

## CNC1CCC(N(Cc2cccc(-c3ccncc3)c2)C(=O)c2sc3ccccc3c2Cl)CC1 (stereo not drawn)
[1]
  Potency: inactive
[2]
  Potency: inactive
[3]
  Potency: inactive

## CN(C)CCOc1cc(-c2cn[nH]c2)ccc1NC(=O)C1COc2ccccc2O1 (stereo not drawn)
[1]
  Potency: inactive
[2]
  Potency: inactive
[3]
  Potency: inactive

## CN1CCN(c2cccc(Nc3nc4c(-c5ccc(S(C)(=O)=O)cc5)cccn4n3)c2)CC1
[2]
  Potency: inactive
[3]
  Potency: inactive

## Cc1cc(-c2ncc(CC(=O)Nc3ccc(-c4cnccn4)cn3)cc2C)ccn1
[2]
  Potency: inactive
[3]
  Potency: inactive

## COc1ccc(-c2nc3ccc(C4=NNC(=O)CC4C)cc3[nH]2)cc1 (stereo not drawn)
[2]
  Potency: inactive
[3]
  Potency: inactive

## COC(=O)N1CCN(Cc2cccc(NC(=O)Nc3ccc(C)nc3)c2F)CC1
[1]
  Potency: inactive
[2]
  Potency: inactive
[3]
  Potency: inactive

## O=C(CO)N1CCC(c2[nH]nc(-c3ccc(Cl)cc3)c2-c2ccncn2)CC1
[1]
  Potency: inactive
[2]
  Potency: inactive
[3]
  Potency: inactive

## O[C@@H](COc1cccc2ncccc12)CN1CCN(C2c3ccccc3[C@@H]3[C@H](c4ccccc42)C3(F)F)CC1 (stereo partly drawn)
[2]
  Potency: inactive
[3]
  Potency: inactive

## CC(C)(C)c1nc(-c2cccc(NS(=O)(=O)c3c(F)cccc3F)c2F)c(-c2ccnc(N)n2)s1
[2]
  Potency: 14.1 µM (active)

## CC[C@H](CC#N)OC(=O)N[C@@H](C)c1cccc(NC(=O)Nc2ccc(-c3cnco3)c(OC)c2)c1
[1]
  Potency: inactive
[3]
  Potency: inactive

## NS(=O)(=O)c1ccc(Nc2nc(OCC3CCCCC3)c3[nH]cnc3n2)cc1
[1]
  Potency: inactive
[3]
  Potency: inactive

## CCN1C[C@H](C)n2c(c(O)c3c(=O)n(Cc4ccc(F)c(Cl)c4)nc(C(=O)NC)c32)C1=O
[1]
  Potency: inactive
[3]
  Potency: inactive

## NC(=O)c1noc([C@H](CCCC2CCCCC2)CC(=O)NO)n1
[2]
  Potency: inactive
[3]
  Potency: inactive

## COc1ccc(Cn2ccc3ccc(C(=O)NO)cc32)cc1
[2]
  Potency: inactive
[3]
  Potency: inactive

## CN(C)CCCNC(=O)c1ccc(-c2cc(O)c3ncccc3c2)cc1
[1]
  Potency: inactive
[3]
  Potency: inactive

## O=C(c1ccc(C(=O)N2CCC(N3CCCC3)CC2)c(Nc2ccccc2)c1)N1CCC(N2CCCC2)CC1
[1]
  Potency: inactive
[3]
  Potency: inactive

## CNC(=O)c1ccc2c(C(=Nc3cccc(CN(C)C)c3)c3ccccc3)c(O)[nH]c2c1
[2]
  Potency: inactive
[3]
  Potency: inactive

## CN1c2ccccc2C(=O)N2CCc3c([nH]c4ccccc34)C21 (stereo not drawn)
[1]
  Potency: inactive
[3]
  Potency: inactive

## N#Cc1ccc(Oc2ccc3c(c2)COB3O)cc1
[1]
  Potency: inactive
[3]
  Potency: inactive

## CC(C)CNc1ccnc(NCc2csc(-c3ccccc3)n2)n1
[1]
  Potency: inactive
[2]
  Potency: inactive
[3]
  Potency: inactive

## COc1nccc(-c2c(-c3ccc(F)cc3)ncn2C2CCNCC2)n1
[1]
  Potency: inactive
[2]
  Potency: inactive
[3]
  Potency: inactive

## c1ccc(CNc2nc(N3CCOc4ccccc43)nc3c2CCCC3)cc1
[2]
  Potency: inactive
[3]
  Potency: inactive

## CN(C)c1ccc(-c2nc3ncc(Cl)c(N4CCN(CC(=O)Nc5nccs5)CC4)c3[nH]2)cc1
[2]
  Potency: 17.8 µM (active)

## NC1(C(=O)N[C@@H](CCO)c2ccc(Cl)cc2)CCN(c2ncnc3[nH]ccc23)CC1
[1]
  Potency: inactive
[2]
  Potency: inactive
[3]
  Potency: inactive

## CN1C(=O)C(Cc2c[nH]c3ccccc23)NC1=S (stereo not drawn)
[1]
  Potency: inactive
[2]
  Potency: inactive
[3]
  Potency: inactive

## COc1ccc(-c2cc3nccn3c(Nc3ncccc3C(N)=O)n2)cc1OC
[2]
  Potency: inactive
[3]
  Potency: inactive

## COc1ccc(CCC(=O)Nc2nc3ccc(Cl)cc3s2)cc1OC
[1]
  Potency: inactive
[2]
  Potency: inactive
[3]
  Potency: inactive

## CNC(=O)c1cc(Oc2ccc(NC(=O)Nc3ccc(Cl)c(C(F)(F)F)c3)c(F)c2)ccn1
[3]
  Potency: inactive

## CCN1CCN(c2ccc(Nc3cc(N(C)C(=O)Nc4c(Cl)c(OC)cc(OC)c4Cl)ncn3)cc2)CC1
[1]
  Potency: inactive
[2]
  Potency: inactive
[3]
  Potency: inactive

## CC(C)(O)CC(=O)NCCn1ccc2ncnc(Nc3ccc(Oc4cccc(C(F)(F)F)c4)c(Cl)c3)c21
[1]
  Potency: inactive
[2]
  Potency: inactive
[3]
  Potency: inactive

## Cc1cccc2c1CC[C@H](CN1CCC(c3c(Cl)cccc3Cl)CC1)C[C@@H]2O
[1]
  Potency: inactive
[2]
  Potency: inactive
[3]
  Potency: inactive

## Cn1cnc(-c2cc3nccc(Oc4ccc(NC(=S)NC(=O)Cc5ccccc5)cc4F)c3s2)c1
[1]
  Potency: inactive
[2]
  Potency: inactive
[3]
  Potency: inactive

## O=C(CCCN1CCN(c2ccc(F)cc2)CC1)NC1c2ccccc2CSc2ccccc21 (stereo not drawn)
[1]
  Potency: inactive
[2]
  Potency: inactive
[3]
  Potency: inactive

## Cc1ccccc1C(C(=O)NC1CCCCC1)N(C(=O)CNc1ccc(C#N)cc1)c1cccc(F)c1 (stereo not drawn)
[1]
  Potency: inactive
[2]
  Potency: inactive
[3]
  Potency: inactive

## Cc1cnc(Nc2cccc(CN3CCOCC3)c2)nc1Nc1cccc(S(=O)(=O)NC(C)(C)C)c1
[1]
  Potency: inactive
[2]
  Potency: inactive
[3]
  Potency: inactive

## NS(=O)(=O)c1cc(Cl)c(Cl)c(S(N)(=O)=O)c1
[1]
  Potency: inactive
[2]
  Potency: inactive
[3]
  Potency: inactive

## C[C@@H]1CCO[C@H]2Cn3cc(C(=O)NCc4ccc(F)cc4F)c(=O)c(O)c3C(=O)N12
[2]
  Potency: inactive
[3]
  Potency: inactive

## Cc1ccc2c(c1)c1c(n2CCc2ccc(C)nc2)CCN(C)C1
[1]
  Potency: inactive
[2]
  Potency: inactive
[3]
  Potency: inactive
